One test has as its target Albumin (Bos taurus) (UniProt P02769). Description: compounds binding labelled BSA control protein – biochemical, small-molecule microarray, Alexa647 label, 635/667 nm fluorescence, artefact control for SMM control protein annotation, profiling panel (AID 1118).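 Further: score merges 667 nm emission intensity and signal-to-noise per printed compound spot.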 The settings on record: BSA-A647 binding, fluorescence 635 nm, higher = more signal.
A short description of test [1]: probe aXIP binding to arrayed compounds – biochemical, NeuroSMM set, 635/667 nm fluorescence, primary screen (AID 1119).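 Further: probe is the protein aXip251-270 applied at 1 µg/mL to compound-printed slides; binding of probe to printed compounds measured as 667 nm fluorescence plus signal to noise.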 The note with it: small-molecule microarray, higher = more signal, called active from +8 up or from −8 down.
Test [2] is described as follows: probe aNOTCH3 binding on compound microarray – biochemical, small-molecule microarray, 635/667 nm fluorescence, primary screen (AID 1120).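 Further: probe is a biotin-tagged antibody raised against NOTCH3 rather than NOTCH3 protein; score merges spot fluorescence near 667 nm with spot signal to noise.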 The note with it: higher = more signal.
The nature of test [3]: probe aNOTCH2 binding on compound microarray – biochemical, small-molecule microarray, 635/667 nm fluorescence, primary screen (AID 1121).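 Further: score merges feature fluorescence read at 667 nm with its signal to noise.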 The settings on record: higher = more signal.
For test [4], the target named is Carbonic anhydrase 2 (Homo sapiens) (UniProt P00918). In words: compounds binding carbonic anhydrase 2 – biochemical, small-molecule microarray, Alexa647-labelled CAII, profiling panel (AID 1122). The note with it: CAII-A647 binding fluorescence, higher = more signal.
Test [5] in a line: COS7 lysate on small-molecule microarray, probe aHis, 635 nm (AID 1123).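 Further: z-score combines 667nm fluorescence intensity with signal-to-noise per printed compound spot.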 The note with it: COS7 cell lysate, fluorescence, higher = more signal.
Test [6] is described as follows: probe aLAP1 signal on lysate-treated microarray – cell lysate, small-molecule microarray, COS7 lysate, primary screen (AID 1124).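 Further: lysate comes from COS7 cells expressing LAP1 and is applied at 0.3 µg/mL; score merges spot fluorescence near 667 nm with signal-to-noise over triplicate slides.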 The note with it: probe aLAP1, fluorescence, higher = more signal.
The test system of the next test is Sam68 (KHDRBS1). In words: compounds binding KHDRBS1 protein – biochemical, small-molecule microarray, 635 nm fluorescence, primary screen (AID 1125).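 Further: score merges 667 nm channel intensity with signal to noise over triplicate slides.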 The settings on record: higher = more signal.
Test [7] relates to Chordin-like protein 2 (CHRDL2). Description: compounds binding chordin-like 2 – biochemical, small-molecule microarray, 635 nm fluorescence, primary screen (AID 1126).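 Further: printed compound slides probed with Chrdl2 protein at 4 µg/mL for 1 h at 4 C; score merges 667 nm emission intensity with signal to noise over three replicate slides.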 The note with it: fluorescence 635 nm, higher = more signal.
In test [8] the target is Concanavalin-A (Canavalia ensiformis) (UniProt P02866). In words: compounds binding concanavalin A lectin – biochemical, small-molecule microarray, Alexa647 label, 635 nm, artefact control for SMM control protein annotation, primary screen (AID 1127).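 Further: z combines 667 nm emission intensity with signal-to-noise across three replicate slides.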 The settings on record: ConA-A647 binding fluorescence, higher = more signal.
Concanavalin-A (Canavalia ensiformis), sequence (P02866 whole entry, looked up): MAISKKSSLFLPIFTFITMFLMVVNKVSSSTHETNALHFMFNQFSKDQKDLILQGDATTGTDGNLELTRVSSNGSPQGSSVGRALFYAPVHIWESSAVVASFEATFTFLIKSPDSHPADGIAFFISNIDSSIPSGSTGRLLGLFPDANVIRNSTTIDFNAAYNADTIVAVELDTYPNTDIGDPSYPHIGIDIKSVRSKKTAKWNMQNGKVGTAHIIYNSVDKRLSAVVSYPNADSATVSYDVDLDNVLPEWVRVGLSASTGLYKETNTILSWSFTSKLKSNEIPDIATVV
Test [9] is described as follows: compounds binding Alexa647 anti-His antibody – biochemical, small-molecule microarray, 635 nm fluorescence, artefact control for SMM control protein annotation, primary screen (AID 1128).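 Further: score merges feature fluorescence with signal-to-noise for each printed compound spot.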 The settings on record: higher = more signal.
Test [10] relates to Human papillomavirus type 1a E7 protein (residues 1-88). Description: HPV1a E7 small-molecule binders, primary screen, biochemical, small-molecule microarray, residues 1-88, 635 nm (AID 1129). The settings on record: small-molecule microarray binding, fluorescence 635 nm; higher = more signal.
The target in test [11] is Focal adhesion kinase 1 (Homo sapiens) (UniProt Q05397). In words: PTK2 protein binding on printed compound slides – biochemical, small-molecule microarray, 635/667 nm fluorescence, BSA, DTT, primary screen (AID 1130).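 Further: composite of spot emission at 667 nm and signal to noise over triplicate slides.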 The settings on record: 635 nm fluorescence, higher = more signal.
Focal adhesion kinase 1 (Homo sapiens), sequence (Q05397 whole entry, looked up): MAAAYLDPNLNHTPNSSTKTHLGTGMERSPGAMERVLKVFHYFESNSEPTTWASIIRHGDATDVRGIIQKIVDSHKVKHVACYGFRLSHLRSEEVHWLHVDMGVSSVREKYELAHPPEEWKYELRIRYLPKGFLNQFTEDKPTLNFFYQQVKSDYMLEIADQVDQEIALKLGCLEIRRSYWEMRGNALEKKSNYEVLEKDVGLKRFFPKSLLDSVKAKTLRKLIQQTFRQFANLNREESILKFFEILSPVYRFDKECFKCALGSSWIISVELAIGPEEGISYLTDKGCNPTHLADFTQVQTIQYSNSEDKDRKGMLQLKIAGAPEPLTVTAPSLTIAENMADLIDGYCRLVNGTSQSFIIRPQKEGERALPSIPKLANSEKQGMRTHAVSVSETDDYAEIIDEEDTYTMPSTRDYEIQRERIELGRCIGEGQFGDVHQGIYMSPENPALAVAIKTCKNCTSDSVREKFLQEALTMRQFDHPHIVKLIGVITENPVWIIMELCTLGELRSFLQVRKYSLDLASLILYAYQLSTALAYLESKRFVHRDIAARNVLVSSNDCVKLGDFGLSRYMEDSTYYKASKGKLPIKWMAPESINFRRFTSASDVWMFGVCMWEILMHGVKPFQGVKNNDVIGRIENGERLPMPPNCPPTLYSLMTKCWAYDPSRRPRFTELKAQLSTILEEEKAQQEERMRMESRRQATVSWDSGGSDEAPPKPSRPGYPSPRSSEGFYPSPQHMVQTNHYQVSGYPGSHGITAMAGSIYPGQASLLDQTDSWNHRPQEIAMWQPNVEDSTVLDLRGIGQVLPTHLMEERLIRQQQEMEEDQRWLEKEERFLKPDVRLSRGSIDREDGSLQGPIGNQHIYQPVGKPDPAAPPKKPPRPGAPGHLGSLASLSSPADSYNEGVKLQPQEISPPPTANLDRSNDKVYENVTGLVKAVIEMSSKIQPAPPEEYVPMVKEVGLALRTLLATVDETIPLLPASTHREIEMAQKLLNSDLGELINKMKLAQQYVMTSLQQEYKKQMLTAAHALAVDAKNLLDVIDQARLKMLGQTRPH
The subject of test [12] is Fibrinogen (Alexa647-labelled). In words: Alexa647-fibrinogen binding to printed small molecules – biochemical, small-molecule microarray, 635/667 nm fluorescence, artefact control for SMM control-protein annotation, profiling panel (AID 1131).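 Further: z-score merges 667 nm fluorescence with per-spot signal-to-noise over triplicate slides.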 The note with it: fibrinogen-A647 binding fluorescence, higher = more signal.
Test [13] addresses Follistatin (Homo sapiens) (UniProt P19883). In words: FST protein binding to printed compounds – biochemical, small-molecule microarray, 635/667 nm fluorescence, primary screen (AID 1132). The settings on record: 635 nm fluorescence, higher = more signal.
Test [14] deals with Fibroblast growth factor 2 (Homo sapiens) (UniProt P09038). In words: basic fibroblast growth factor binding to printed compounds – biochemical, small-molecule microarray, 635/667 nm fluorescence, primary screen (AID 1133). The settings on record: FGF2, fluorescence 635/667, higher = more signal.
Fibroblast growth factor 2 (Homo sapiens), sequence (P09038 whole entry, looked up): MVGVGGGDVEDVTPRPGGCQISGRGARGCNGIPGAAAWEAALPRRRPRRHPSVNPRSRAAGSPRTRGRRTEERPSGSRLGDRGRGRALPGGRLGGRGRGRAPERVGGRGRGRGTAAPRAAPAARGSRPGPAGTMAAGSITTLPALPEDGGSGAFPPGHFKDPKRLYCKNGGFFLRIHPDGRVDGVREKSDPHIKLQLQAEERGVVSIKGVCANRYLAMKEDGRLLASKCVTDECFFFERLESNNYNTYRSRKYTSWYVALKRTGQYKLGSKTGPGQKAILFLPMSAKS
Test [15] is described as follows: JC-1 mitochondrial potential readout, lung cancer cells – cell-based, A549, JC-1 fluorescence, basal, 24 h, 100 nL, profiling panel (AID 1138).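 Further: A549 lung adenocarcinoma cells under basal conditions with no added stimulus; test concentration not given here.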 The note with it: higher = more signal.
For the next test, the system named is Lefty1. In words: Lefty1 protein binding to printed compounds – biochemical, small-molecule microarray, 635/667 nm fluorescence, primary screen (AID 1139). The note with it: fluorescence 635/667, higher = more signal.
Test [16] deals with wheat germ agglutinin (Triticum aestivum), Alexa647-labelled. In words: Alexa647-WGA lectin binding to printed small molecules – biochemical, small-molecule microarray, 635/667 nm fluorescence, artefact control for SMM control-protein annotation, profiling panel (AID 1140).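 Further: score merges 667 nm feature emission with signal to noise over triplicate slides.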 The note with it: WGA-A647 binding, 635 nm fluorescence, higher = more signal.
Test [17] addresses Luciferin 4-monooxygenase (Photinus pyralis) (UniProt P08659). Description: inhibition of purified Photinus pyralis luciferase – biochemical, luminescence, purified enzyme, 2006 set, primary screen (AID 1141).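 Further: cell-free assay with purified firefly luciferase at 100 ng per well in PBS; test concentration not given here.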 The settings on record: purified firefly luciferase, SteadyGlo luminescence, 30 min; higher = more signal, called active from +8 up or from −8 down.

Calls of active or inactive are those of the source.

Albumin (Bos taurus), sequence (P02769 whole entry, looked up): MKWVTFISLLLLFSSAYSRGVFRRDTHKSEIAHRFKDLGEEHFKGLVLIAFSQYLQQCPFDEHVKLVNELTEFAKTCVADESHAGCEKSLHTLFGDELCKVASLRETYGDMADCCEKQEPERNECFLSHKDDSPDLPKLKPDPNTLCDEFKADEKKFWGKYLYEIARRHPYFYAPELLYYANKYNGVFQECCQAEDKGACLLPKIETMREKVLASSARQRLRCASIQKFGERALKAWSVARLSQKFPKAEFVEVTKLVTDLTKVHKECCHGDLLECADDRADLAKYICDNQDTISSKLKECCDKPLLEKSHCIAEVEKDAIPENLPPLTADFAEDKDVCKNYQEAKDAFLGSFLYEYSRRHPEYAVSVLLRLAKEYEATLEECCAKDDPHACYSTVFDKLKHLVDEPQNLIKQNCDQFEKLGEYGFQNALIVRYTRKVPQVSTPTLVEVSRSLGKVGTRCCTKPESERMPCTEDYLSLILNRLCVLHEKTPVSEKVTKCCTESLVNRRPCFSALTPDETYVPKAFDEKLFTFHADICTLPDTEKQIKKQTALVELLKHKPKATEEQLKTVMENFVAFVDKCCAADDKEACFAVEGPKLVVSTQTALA
Follistatin (Homo sapiens), sequence (P19883 whole entry, looked up): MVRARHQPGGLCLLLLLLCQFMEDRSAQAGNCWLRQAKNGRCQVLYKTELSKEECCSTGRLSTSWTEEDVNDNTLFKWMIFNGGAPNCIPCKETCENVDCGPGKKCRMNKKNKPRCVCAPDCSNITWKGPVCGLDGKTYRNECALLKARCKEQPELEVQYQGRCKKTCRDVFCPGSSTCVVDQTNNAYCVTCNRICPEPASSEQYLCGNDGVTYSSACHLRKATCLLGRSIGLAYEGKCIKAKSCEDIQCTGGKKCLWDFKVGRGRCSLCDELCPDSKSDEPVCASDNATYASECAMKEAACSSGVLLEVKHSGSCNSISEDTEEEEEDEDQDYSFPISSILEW
Luciferin 4-monooxygenase (Photinus pyralis), sequence (P08659 whole entry, looked up): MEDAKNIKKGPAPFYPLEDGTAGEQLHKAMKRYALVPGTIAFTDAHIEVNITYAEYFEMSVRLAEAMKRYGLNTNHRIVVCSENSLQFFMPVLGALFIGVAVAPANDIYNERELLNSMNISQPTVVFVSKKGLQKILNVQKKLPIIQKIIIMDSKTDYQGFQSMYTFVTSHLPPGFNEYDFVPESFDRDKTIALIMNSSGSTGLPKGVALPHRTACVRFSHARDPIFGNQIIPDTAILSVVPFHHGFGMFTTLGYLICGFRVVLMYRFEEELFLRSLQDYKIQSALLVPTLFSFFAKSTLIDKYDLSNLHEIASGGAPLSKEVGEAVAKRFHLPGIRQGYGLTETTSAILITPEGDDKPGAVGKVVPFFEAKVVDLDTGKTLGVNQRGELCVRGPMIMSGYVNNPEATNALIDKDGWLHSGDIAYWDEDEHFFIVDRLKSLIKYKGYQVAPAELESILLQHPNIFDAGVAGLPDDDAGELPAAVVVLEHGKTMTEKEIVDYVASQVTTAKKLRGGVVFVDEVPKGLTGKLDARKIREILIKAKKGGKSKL

For `COC(=O)[C@@H]1CC[C@H](C)[C@@H](c2ccc(Br)cc2)N1C(=O)C(F)(F)F`, the composite z-score in the test with Albumin (Bos taurus) was -0.591; in test [2], -0.232; in [3], -0.1; in test [4], -0.292; in test [5], 0.23; in test [6] it was 0.0015. For the same compound, the composite z-score in the test with Sam68 (KHDRBS1) was -0.412; in [7], -0.183; in [8] it was -0.317; in test [9], -0.0497; in [10], -1.42; in test [11], -0.0957. The composite z-score is -0.0695 in [12]; -0.202 in test [13]; -0.0514 in test [14]; -0.125 in the test with Lefty1; -0.321 in test [16]. For the same compound, the composite Z-score in test [1] was -0.225 (inactive). Moreover, the z-score is 0.0789 in test [15] and -0.1 (inactive) in [17].

With `CCCNC(=O)OC[C@H]1O[C@H](CCON=C[C@@H](C)[C@H](OCc2ccccc2)C(C)C)C=C[C@@H]1Oc1ccc(OC)cc1`, the composite z-score in the test with Albumin (Bos taurus) is -0.655; in test [2] it was -0.0308; in test [3], -0.149; in test [4], -0.473; in [5] it was 0.775; in test [6] it was -0.394. In addition, the composite z-score in the test on Sam68 (KHDRBS1) is -1.04; in test [7] it was 0.379; in test [8] it was -0.501; in test [9], 3.25; in [10] it was -0.603; in test [11] it was -0.072. In addition, the composite z-score in test [12] is -0.101; in [13] it was -0.134; in test [14], -0.0238; in the test with Lefty1, 0.401; in [16], -0.199. Moreover, the composite Z-score in test [1] is -0.288 (inactive). Further, the z-score is 1.63 in [15] and -1.46 (inactive) in test [17].

As to `CCOC(=O)[C@H](Cc1ccccc1)NC(=O)CCC1CC(OC(=O)NCc2cccc3ccccc23)CC2(CCCC(COC(=O)NCCOc3ccccc3)O2)O1` (stereo not given in full), the composite z-score with Albumin (Bos taurus) was 0.0423; in [2], -0.16; in [3] it was -0.0859; in [4] it was 0.391; in [5] it was 1.05; in [6], 0.132. The composite z-score in the test on Sam68 (KHDRBS1) amounted to 1.24; in [7] it was 0.439; in test [8] it was 1.12; in test [9], 1.39; in test [10], 1.01; in [11], 0.227. For the same compound, the composite z-score in test [12] came to 0.725; in test [13], 0.485; in test [14] it was 0.279; in the test with Lefty1, 0.573; in test [16], 0.268. For the same compound, the composite Z-score in test [1] is 0.19 (inactive). Also, the z-score is -0.16 in test [15] and 1.13 (inactive) in test [17].

Consider `O=C(NN=C1C[C@@H](O)[C@@H](O)[C@@H]2[C@@H]3C(=O)N(Cc4ccc5c(c4)OCO5)C(=O)[C@@H]3CC[C@@H]12)OCc1ccccc1`, for which the composite z-score with Albumin (Bos taurus) was 0.544; in test [2], -0.0377; in test [3], -0.0817; in test [4] it was -0.141; in test [5] it was -0.357; in test [6], 0.0507. The composite z-score was -0.449 in the test with Sam68 (KHDRBS1); -0.0473 in [7]; -0.0653 in test [8]; 0.921 in test [9]; 0.0191 in test [10]; 0.28 in test [11]. Besides, the composite z-score in [12] is 0.057; in test [13], -0.137; in test [14], -0.0806; in the test on Lefty1, -0.257; in [16], 0.227. Also, the composite Z-score in test [1] was 0.536 (inactive). Also, the z-score in test [15] is -0.734; in test [17] it was 1.02 (inactive).

Regarding `CCN1C(=O)[C@H]2[C@H]3[C@H](O)[C@H](O)CC(=NOCC[C@@H]4C=C[C@H](OC(C)=O)[C@@H](COC(C)=O)O4)[C@@H]3CC[C@H]2C1=O`, the composite z-score in the test with Albumin (Bos taurus) is 0.541; in [2] it was -0.149; in test [3], -0.12; in test [4], 0.385; in [5] it was 0.305; in [6] it was 0.256. Besides, the composite z-score in the test with Sam68 (KHDRBS1) stood at 0.214; in [7] it was 0.63; in test [8], 0.544; in [9] it was 0.535; in test [10], 0.311; in [11], 0.39. The composite z-score was determined as 0.936 in [12]; 0.472 in test [13]; 0.419 in test [14]; 0.298 in the test on Lefty1; 0.97 in test [16]. Besides, the composite Z-score in [1] was 0.501 (inactive). In addition, the z-score in test [15] was -0.812; in test [17], 0.838 (inactive).

For the compound `CON=C1c2cc(OC)ccc2O[C@H](c2cccc(OC)c2)[C@H]1O`, the composite z-score is -0.181 with Albumin (Bos taurus); 0.123 in [2]; 0.0267 in test [3]; 0.11 in [4]; 0.275 in test [5]; 0.332 in [6]. The composite z-score in the test with Sam68 (KHDRBS1) was 0.415; in test [7], 0.707; in [8], 0.267; in test [9] it was 0.293; in test [10] it was 0.416; in test [11], 0.197. Besides, the composite z-score in test [12] came out at 0.273; in [13], 0.587; in test [14] it was 0.675; in the test with Lefty1, 0.6; in [16], 0.208. The composite Z-score in [1] is 0.133 (inactive). Moreover, the figures for the z-score in [15] and in test [17] were 0.314 and -2.9 (inactive), respectively.

`OC[C@H]1O[C@H](C#Cc2ccccc2)C=C[C@@H]1O`: the composite z-score in the test with Albumin (Bos taurus) is 0.475; in test [2], -0.0647; in test [3] it was -0.101; in test [4], -0.0795; in test [5] it was 0.171; in [6] it was -0.647. Further, the composite z-score was 0.0701 with Sam68 (KHDRBS1); 0.622 in test [7]; 0.341 in test [8]; -0.0558 in [9]; 0.202 in test [10]; 0.0213 in [11]. The composite z-score in [12] was 0.624; in test [13], 0.634; in [14], 0.147; with Lefty1, 0.409; in test [16], 0.189. Further, in [1], the composite Z-score is 0.131 (inactive). The values for the z-score in test [15] and in [17] were 0.462 and -1.47 (inactive), respectively.

On to `C[C@H]1CC[C@H]2C(=O)OC(COc3ccc(C(C)(C)C)cc3)CN2[C@@H]1c1ccc(Br)cc1` (stereo not given in full), for which the composite z-score with Albumin (Bos taurus) was 0.654; in [2], -0.165; in [3], -0.189; in [4] it was 0.267; in test [5], 1.42; in [6], 0.2. Further, the composite z-score in the test on Sam68 (KHDRBS1) is 0.961; in test [7], 0.186; in [8] it was 1.02; in [9], 0.148; in test [10], 1.15; in test [11] it was 0.29. Moreover, the composite z-score in test [12] came out at 0.819; in test [13], 0.312; in test [14] it was 0.118; with Lefty1 it was 0.334; in test [16], 0.264. The composite Z-score in test [1] was 0.455 (inactive). Also, the values for the z-score in [15] and in test [17] were 1.28 and -1.37 (inactive), respectively.

The values above are taken from PubChem BioAssay.
